HT1080 IDH1KD tx = kills HT-1080 cells with IDH1 knockdown | HT-1080 IDH1 knockdown viability, ATP luminescence, 48 h | Potency, µM (series often up to 46.1 µM), without a hit: top-dose activity, negative = toxicity, hits mostly cytotoxic | 360,000 compounds, 2% hits;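 further: potency means the concentration at half of the fitted maximal effect; 0% = DMSO wells and -100% = cell-free medium wells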
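CellTiter-Glo luminescence after 48 h compound exposure at 37 degrees C of IDH1-knockdown HT-1080 cells in 5% FBS RPMI. %Activity scaled between DMSO wells and cell-free media wells, with curves fitted and assigned curve classes.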
ELG1 repair inh = inhibitors of ELG1-dependent DNA repair in HEK293T cells; HEK293T ELG1-luciferase reporter, luminescence, 16 h; DNA damage induced by 5-fluorouridine; Potency, µM (series often up to 46.1 µM), inactives show top-dose activity change, negative = inhibition, hits mostly inhibitors; 330,000 compounds, 2.3% hits; AID 504467; further: potency means the concentration at half of the fitted maximal effect; nearly all actives have a fitted effect of over 55% in size
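Luminescence from the luciferase reporter, measured 30 min after ONE-Glo reagent at room temperature, was the read-out. Beforehand, 2,000 cells per well were exposed for 16 hr at 37 °C to 5-fluorouridine together with compound or vehicle.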
TDP1 cell noCPT = qHTS for Inhibitors of human tyrosyl-DNA phosphodiesterase 1 (TDP1): qHTS in cells in absence of CPT; DT40 Tdp1-/- hTDP1 cells, no CPT, ATP luminescence, 48 h; Potency, µM (titrated, usually from 46.2 µM), for the others: at the top dose activity change, negative = growth inhibition, usual class: inhibitors; 420,000 compounds, 15% hits; further: potency means the concentration at half of the fitted maximal effect; nearly all actives have a fitted effect of over 55% in size
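Readout: luminescence from CellTiter-Glo after 30 min in the dark at RT. Cells: DT40 Tdp1-/- with stable hTDP1, 400/well. Exposure: compounds alone, ≥48 hr, 37 °C.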
DT40 TDP1 CPT = growth inhibition of DT40 Tdp1-/-;hTDP1 cells with camptothecin (screen for TDP1 inhibitors); 420,000 compounds, 12% hits; Potency, µM (top dose mostly 46.2 µM), without a hit: at the top dose activity change, negative = growth inhibition, usual class: inhibitors; AID 686979; chicken DT40 Tdp1-/-;hTDP1 cells + 20 nM CPT, ATP luminescence, 48 h; further: potency means the concentration at half of the fitted maximal effect; nearly all actives have a fitted effect of over 55% in size
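Chicken DT40 Tdp1-/- cells stably complemented with human TDP1 were seeded at 400 cells/well in medium containing 20 nM camptothecin, exposed to pin-transferred compounds, and grown at 37 °C for at least 48 hr. Viability was read as ATP luminescence.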
IL-1B inflam inh = blocks inflammasome-driven IL-1 beta release. 360,000 compounds, 4.7% hits. activity change, % at 57.5 µM. THP-1 LPS/ATP IL-1B secretion, AlphaLISA, 16 h; stronger effect = lower value; in the data active means activity change below about -50%; inconclusive means mostly about -30% to -49%
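Secreted IL-1B measured by AlphaLISA bead assay after 16 h compound exposure of THP-1 cells; compounds (final up to 57.5 uM) added 1 h before LPS (250 ng/mL) and ATP (1.25 mM) stimulation; lower signal means less secretion.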
HT1080NT lethal = kills 2HG-producing HT-1080-NT fibrosarcoma cells. HT-1080-NT fibrosarcoma viability, CellTiter-Glo ATP luminescence, 48 h. AID 686970. 360,000 compounds, 1.6% hits. Potency, µM (series often up to 46.1 µM), without a hit: at the highest dose activity, negative = less viability, hits mostly cytotoxic;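 further: NT is the 2HG producing partner of a matched IDH1 knockdown line; potency means the concentration at half of the fitted maximal effect; 0% = DMSO-treated cells and -100% = media-only wells without cells; nearly all actives have a fitted effect of over 55% in size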
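Luminescent CellTiter-Glo readout after 48 hours of compound exposure at 37 degrees C defined viability of HT-1080-NT cells. Activity was normalized to DMSO wells and cell-free media wells; concentration-response curves were fitted and assigned curve classes.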
An asterisk follows results filed as active; u = inconclusive; x = not tested or not shown; [ ] = dose if it differs, or a comment. Hits are enriched below; roughly 19% of the tested compounds scored in any of these assays. Unless noted, the call rests on the fitted dose curve; in most records, active means well fitted curve in the direction sought with a large enough effect; inconclusive means small, poorly fitted or top-dose-only effect, or another doubt; inactive means no such curve, though single readings can be large; an effect the other way counts as inactive or inconclusive. Unless noted, on the % scale 0 is the no-effect control and ±100 the full control effect.

SMILES | HT1080 IDH1KD tx | ELG1 repair inh | TDP1 cell noCPT | DT40 TDP1 CPT | IL-1B inflam inh | HT1080NT lethal
O=C(Nc1ccc(C(F)(F)F)cc1)C1CCCCN1S(=O)(=O)c1ccccc1 (stereo not drawn) | -2% | -4% | 29µM* | 9.2µM* | -24 | 2%
O=C(Nc1nnc2n1CCS2)c1ccccc1C(F)(F)F | x | x | -9% | -7% | x | x
CSCC[C@@H](N)C(=O)O | x | x | -12% | -14% | x | x
CCOC(=O)c1cccc(C2=CC(=O)C[C@H](c3ccc(Cl)cc3)C2)c1 | 0% | u | u | u | 35 | -25%
CCN(CC)C(=O)Cn1cc(S(=O)(=O)CC(=O)N2CCOCC2)c2ccccc21 | 7% | x | 4% | -1% | 2 | 8%
COc1cc(/C=N/Nc2ccccn2)ccc1OCC(C)C | -27% | u | 10µM* | u | -22 | -13%
CN(C)CCCN(Cc1ccccc1)C(=S)Nc1ccc(F)c(Cl)c1 | u | 11% | 18µM* | -27% | u | u
CC(=O)c1cccc(NC(=O)C(C)OC(=O)c2cccc(-n3cnnn3)c2)c1 (stereo not drawn) | -1% | 1% | -3% | -4% | 4 | 0%
CCOC(=O)C1=CCN(S(=O)(=O)c2ccc(Cl)cc2)C1c1ccc(C)cc1 (stereo not drawn) | -28% | x | u | u | 17 | -30%
OC1(C2(O)CC(c3ccccc3)ON2)CCCCC1 (stereo not drawn) | -13% | -3% | 18µM* | u | -69* | -21%
Cc1ccc(-c2nnc3ccccc3c2C(=O)Nc2ccccc2F)cc1 | x | x | -22% | -6% | x | x
O=C(Nc1ccc(F)cc1)N1CCN(C/C=C/c2ccccc2)CC1 | -4% | -28% | 29µM* | u | -14 | -11%
O=C(NCc1ccccc1)C(C1CC1)n1c(Cc2cc(F)cc(F)c2)nc2ccccc21 (stereo not drawn) | -13% | x | 18µM* | u | -9 | -2%
Cc1ccccc1NC1=C(Cl)C(=O)OC1OC(=O)c1ccccc1C (stereo not drawn) | u | 0% | u | u | -83* | -18%
COc1cc(C2c3c([nH]c(=O)[nH]c3=O)Nc3ccc4ccccc4c32)ccc1O (stereo not drawn) | u | 10% | -15% | -13% | -97* | -25%
Cc1cc(C)nc(/N=C(\N)Nc2ccc(OCCC(C)C)cc2)n1 | 23µM* | -15% | 12µM* | 9.2µM* | -98* | 15µM*
CCC(C)NC(=O)C(Cc1ccccc1)n1cccc1 (stereo not drawn) | 0% | 12% | -1% | -17% | -16 | -9%
COc1ccc(NC(=O)C(C)n2nc(-c3cc(C)ccc3C)c3c(c2=O)CCCC3)cc1 (stereo not drawn) | x | x | u | 21µM* | x | x
CC(=O)c1ccc(NC(=O)C2CCCN2S(=O)(=O)c2ccc(C)cc2)cc1 (stereo not drawn) | 0% | 12% | u | u | 124 | 6%
CCN1CCN(c2ccc(S(=O)(=O)N3CCOCC3)cc2NC(=O)/C=C/c2ccc(OC)cc2OC)CC1 | -11% | -10% | u | 26µM* | -21 | 2%
N#CCCn1c(=O)c(-c2ccccc2)nc2cnc(Oc3cccc(Cl)c3)nc21 | x | x | u | -28% | x | x
CCC1Oc2ccccc2N(CC(=O)NCc2cc(OC)ccc2OC)C1=O (stereo not drawn) | x | x | 13µM* | u | x | x
Cc1ccc(F)c(S(=O)(=O)NC(=O)C2(C)CCN2C(=O)c2cccc3ccccc23)c1 (stereo not drawn) | u | x | -1% | -6% | 26 | 9%
COCc1cc(=O)[nH]c(SCCS(=O)(=O)c2ccc(Cl)cc2Cl)n1 | -6% | u | u | 21µM* | -28 | -2%
COc1cc2c(cc1OC)C(C)N(C(=O)c1cc3c(s1)-c1c(C)cccc1OC3)CC2 (stereo not drawn) | u | u | 16µM* | u | -1 | -16%
SMILES | HT1080 IDH1KD tx | ELG1 repair inh | TDP1 cell noCPT | DT40 TDP1 CPT | IL-1B inflam inh | HT1080NT lethal
CCn1cc(C(=O)N(C)Cc2ccccc2)c(=O)c2cc(S(=O)(=O)N3CCCCC3)ccc21 | x | x | -18% | -17% | x | x
CC(=O)N1CCN(C(=O)C(Cc2c[nH]c3ccccc23)NC(=O)c2ccccc2Cl)CC1 (stereo not drawn) | 11% | 16% | -10% | -8% | 6 | 19%
Cc1cc(OCCCN2CCC(C(O)(c3ccccc3)c3ccccc3)CC2)ccc1Br | u | x | 5.8µM* | 5.8µM* | -75* | 16µM*
COc1ccc(C2=C(Nc3ccc(C)cc3)c3ccccc3C2=O)cc1 | 18% | 22% | u | 5.2µM* | 2 | 1%
C[C@H](CO)N1C[C@H](C)[C@@H](CN(C)Cc2ccc(-c3ccccc3)cc2)Oc2c(NC(=O)Nc3ccc(C(F)(F)F)cc3)cccc2C1=O | 9% | -13% | u | 8.2µM* | 23 | 28%
O=C1C=C(Nc2ccccc2)C(=O)c2ccccc21 | u | u | u | 13µM* | 0 | 15µM*
CCCCC(c1nc2ccccc2[nH]1)n1c(=O)c(-c2ccccc2)nc2cc(C)c(C)cc21 (stereo not drawn) | -3% | x | -12% | u | -14 | 0%
CSCC[C@H](C=O)NC(=O)[C@H](CC(C)C)NC(=O)[C@H](CC(C)C)NC(C)=O | x | x | 15µM* | 19µM* | x | x
CCCCn1c(N)c(N(CC(C)C)C(=O)CCNC(=O)c2ccc([N+](=O)[O-])cc2)c(=O)[nH]c1=O | -3% | 11% | 4% | -1% | -12 | 0%
CCOC(=O)c1c(NC(=O)CSc2nnc(CNc3ccc(F)cc3)o2)sc(C)c1C | -12% | u | -16% | -8% | 0 | 0%
CC(Oc1ccc(F)cc1)C(=O)Nc1nc(-c2ccccn2)cs1 (stereo not drawn) | u | u | 5.2µM* | 1.3µM* | -102* | u
S=c1[nH]nc(C2CCCCC2)n1/N=C/c1cccc(Cl)c1Cl | -1% | -1% | 23µM* | u | -61* | 28%
CCOC(=O)c1cccc(NC(=O)C2CCN(S(=O)(=O)c3cccs3)CC2)c1 | u | 0% | u | u | -19 | u
COc1ccc(/C=C/C(=O)Nc2ccc(C)c(S(=O)(=O)N3CCOCC3)c2)cc1 | 21µM* | 21µM* | 18µM* | u | -25 | u
CCn1c2ccccc2c2nc3ccccc3nc21 | -17% | -1% | 18µM* | u | -12 | -17%
COC(=O)c1c(NC(=O)c2cc(=O)c3cc(C)cc(C)c3o2)sc2c1CCC2 | x | x | -3% | -5% | x | x
CCC(C)NC(=O)/C=C1\Sc2ccccc2NC1=O (stereo not drawn) | 7% | 17% | u | -12% | -61* | 28%
CC1Cc2cc(S(=O)(=O)NCCc3ccc(Cl)cc3)ccc2N1C(=O)C1CCC1 (stereo not drawn) | x | x | 18µM* | u | x | x
CCN1/C(=C/C(C)=C/c2sc3ccccc3[n+]2CC)Sc2ccccc21 | 1.5µM* | 1.8µM* | 0.18µM* | 0.18µM* | -97* | 10µM*

Compound activity deposited in PubChem by National Center for Advancing Translational Sciences (NCATS).
